From ChEMBL document CHEMBL1157539, “Thousands of chemical starting points for antimalarial lead identification” (Nature, 2010)

Legend:
Assay type in all cases: functional
[1] = system: Plasmodium falciparum; test: GSK_TCMDC: Inhibition of Plasmodium falciparum 3D7 in whole red blood cells, using parasite LDH activity as an index of growth. Test compounds present at 2uM
[2] = system: Plasmodium falciparum; test: GSK_TCMDC: Inhibition of Plasmodium falciparum Dd2 in whole red blood cells, using parasite LDH activity as an index of growth. Test compounds present at 2uM
[3] = system: HepG2; test: GSK_TCMDC: Percent inhibition of human HepG2 cell line. Test compounds present at 10uM.

Structure (SMILES) | Inhibition [1] | Inhibition [2] | Inhibition [3]
COc1ccc2nccc([C@@H](O)CN3CCC(NCc4ccc5scnc5c4)CC3)c2c1.O=C(O)C(=O)O | 100% | 93% | 17%
Cn1c2c(c3ccccc31)CN(CCC1(c3ccc(Cl)c(Cl)c3)CN(C(=O)Cc3ccccc3)CCO1)CC2 (stereo not given) | 95% | 91% | 22%
CC(C)NCc1ccc(-c2ccc(-c3nc4cc(F)ccc4[nH]3)cc2)cc1.O=C(O)C(F)(F)F | 100% | 100% | 14%
O=C(/C=C/c1ccc(Cl)c(Cl)c1)NCCCCCN1CCC(NC(=O)Nc2cccc(Cl)c2F)CC1 | 100% | 30% | 75%
O=C(Nc1cccc(-c2ccc(-c3nc4cc(C(F)(F)F)ccc4[nH]3)s2)c1)c1ccncc1 | 99% | 46% | 79%
CN(C)CCOc1cc(NC(=O)Nc2ccc(-c3ccccc3)cc2Cl)ccc1I | 100% | 93% | 25%
O=C(Nc1ccc(Cl)cc1)Nc1cccc(-c2cccc(-c3nc4ccccc4[nH]3)c2)c1 | 100% | 56% | 70%
CCc1cn2c3c(cc(C(=O)N[C@@H](Cc4cccc(F)c4)[C@H](O)CNC4CC4)cc13)N(C)S(=O)(=O)CC2.O=CO | 98% | 98% | 2%
CN(c1ccc(NC(=O)Nc2cccc(Cl)c2)cc1)c1ccnc(N)n1.Cl | 100% | 40% | 75%
COc1ccc(C(=O)CCC(=O)N(Cc2ccc(-c3ccc(CNCCc4ccccc4)cn3)cc2)C(C)CN(C)C)cc1F.O=C(O)C(F)(F)F (stereo not given) | 98% | 57% | 20%
